Source: ChEMBL document CHEMBL4513216, “Probing the Open Global Health Chemical Diversity Library for Multistage-Active Starting Points for Next-Generation Antimalarials” (ACS Infect Dis, 2020)
The campaign covered roughly 69,000 compounds. About 8,600 (12%) showed an effect of 50% or more. Only a selection was taken, and strong results are over-represented in it overall.

Test system: Plasmodium berghei
Assay: Screen against P. berghei liver stage (PbLuc), transformed with Luciferase, at 10uM
Type: functional, HepG2
Details: tested at 10 uM

Row | Compound | INHIBITION [%]
1 | O=C(CCn1ccc2ccccc21)N1CCC(Nc2cccnn2)CC1 | -35.2
2 | Cc1cc(C(F)(F)F)nc(CCNc2nc(C)nc3sccc23)n1 | 43.2
3 | Cc1ccc(CN2CCC3(CC2)CN(c2ccccc2)C(=O)CO3)o1 | 68.4
4 | CCC(C)(C)N(C)CCOc1cccc(S(C)(=O)=O)c1 | 23.2
5 | Cc1ccc(C(=O)NC2CCN(C(C)C)C2)c(=O)[nH]1 (stereo unspecified) | 20.8
6 | COCCN1C[C@H]2CCN(c3ncccn3)CC[C@H]2S1(=O)=O | 82.9
7 | CCS(=O)(=O)c1ccccc1N1CCC(NC(C)=O)CC1 | 6
8 | CCc1ccc(-n2nnc(C(=O)O)c2-c2ccccn2)cc1 | 9.84
9 | CN(Cc1cnn(C)c1)C(=O)C(c1ccccc1)N1CCSCC1 (stereo unspecified) | -13.4
10 | Cn1ncc2c1NC(=O)CC2c1cc(Cl)ccc1F (stereo unspecified) | 8.49
11 | Cc1ncc(CN2CCC3(CC2)CC(=O)N(C)C3)cn1 | 55.9
12 | CC(C)c1nn(C)c(N(C)C)c1CNCc1ccc2c(c1)OCCO2 | 19.6
13 | COc1cccc(NC(=O)Cn2c(=O)nc(N)c3cc(C)sc32)c1 | -12.5
14 | CN(Cc1ccccc1)C1COC2(CCN(Cc3nccs3)CC2)C1 (stereo unspecified) | 37
15 | Cc1ccc(CN2Cc3nnn(C)c3C(COCc3ccccn3)C2)s1 (stereo unspecified) | -37.9
16 | O=C(NC1CCC1)C1=NOC2(CCN(Cc3ccc(F)cc3)C2)C1 (stereo unspecified) | 64.9
17 | Cn1cc(CN2CCCC23CCN(C(=O)c2cccs2)CC3)cn1 | 28.4
18 | CCc1nnc(C(C)N2CCCN(C(=O)OCC(C)C)CC2)o1 (stereo unspecified) | 36.5
19 | COc1ccc(OC)c(CN(C)c2nc3c(cnn3C)c(=O)[nH]2)c1 | 4.3
20 | COCCOc1ccc(CNc2cnc3ccccc3n2)cn1 | -43
21 | c1csc(CN2CCC3(COCCN(CC4CC4)C3)C2)n1 (stereo unspecified) | -23.3
22 | O=S(=O)(Cc1ccccc1F)NC(CO)c1ccco1 (stereo unspecified) | 45.1
23 | COc1ccc(F)cc1C(=O)N1C[C@@H]2CC[C@H]1CN(c1ncccn1)C2 | 10.7
24 | CCn1cnnc1CNC(=O)N1CCN(c2nccs2)CC1 | 27.8
25 | O=C(Cn1ccc2ccccc21)NCc1ccc(C(=O)O)cc1 | 15.8
26 | CC(C)CNc1nc(C(=O)/N=c2\[nH]nc(C(C)(C)C)s2)cs1 | 11.5

Row | Compound | INHIBITION [%]
27 | O=C(c1cc2c(Cl)cccc2[nH]1)N1CCN(CCc2ccccn2)CC1 | 56.3
28 | Cc1nn(C)c(C)c1CN(C)S(=O)(=O)c1c(C)n[nH]c1C | 53.5
29 | Cc1c(C(=O)O)cnn1-c1ccc(-c2nc(C(C)C)no2)cn1 | -44.7
30 | CCn1nc(CC(C)C)cc1C(=O)N1CC(c2ccncc2)C1 | 57.4
31 | Cc1cc(NCc2ccc(N3CCNC(=O)C3)cc2)nc(C)n1 | 61.8
32 | COCC(=O)N1Cc2c(-c3cccc(C)c3)nc(N)nc2C1C (stereo unspecified) | -24.1
33 | CNc1cncc(C2CCCN2C(=O)c2ccc3nc(C)[nH]c3c2)n1 (stereo unspecified) | 2.6
34 | Cc1nc(N2CCCC2)nc2c1CCN(Cc1ccoc1)CC2 | 8.03
35 | O=C(O)c1nnn(-c2ccc(Cl)c(C(F)(F)F)c2)c1-c1ccncc1 | -5.59
36 | O=C(Cc1csc(-c2ccco2)n1)N1CCSCC1 | -5.25
37 | Cc1nccc(N[C@H]2CN(C(=O)CN3CCOCC3)C[C@@H]2C(C)C)n1 | 43.6
38 | N#CCC(=O)NCc1nnc2n1CCN(Cc1cccs1)C2 | 0.164
39 | Cc1nc(C2CCCN2CCCS(=O)(=O)c2ccccc2)no1 (stereo unspecified) | 3.603
40 | COc1cc(C#N)ccc1OCC(=O)NS(=O)(=O)c1ccccc1 | 50.6
41 | Cc1noc(-c2ccnc(Oc3cccc(CN4CCCC4)c3F)c2)n1 | 83.3
42 | COc1ccc(-c2cnc(CN3CCCC3CO)o2)cc1 (stereo unspecified) | 15.1
43 | CCOCC(=O)N1CCC2(CC1)COCCN2CCN(C)C | -3.33
44 | COc1ccc(-n2cccn2)cc1S(=O)(=O)N1C[C@H](C2CC2)[C@@H](N)C1 | 12.8
45 | CCCn1cc(C(=O)n2nc(C)cc2C)c(S(=O)(=O)N2CCSCC2)n1 | 0
46 | COc1cccc(CN2CCC(c3nn(CCN)c4nccnc34)C2)c1 (stereo unspecified) | 7.52
47 | Cn1c(C2CCCCN2C(=O)CN2CCCC2=O)nc2ccccc21 (stereo unspecified) | 61.5
48 | CN(Cc1ccc([S+](C)[O-])cc1)c1cncc(Br)c1 (stereo unspecified) | 58.4
49 | CCCc1nc(N(C)Cc2ccco2)c2c(n1)c(C)nn2CC | -6.42
50 | CNC(=O)[C@@H]1C[C@@H](NC(=O)CCCc2cccs2)CN1C1CCOCC1 | 10.4
51 | Cc1cc(C[S+]([O-])Cc2ccccc2F)no1 (stereo unspecified) | 40.7
52 | O=C(NCCc1csc(-c2ncccn2)n1)c1cnn2c1CCCC2 | -52.5

Row | Compound | INHIBITION [%]
53 | Cc1ccc(C(=O)N2CC3(CCNCC3)c3cc(Cl)ccc32)cn1 | 5.04
54 | Cn1nc(C(=O)NN2CCOCC2)c(Cl)c1C(F)(F)F | -23
55 | COc1ccccc1OCCCn1c(C)c(C)oc1=O | -10.2
56 | Cc1cccc(N2CCC3(CCCN(C(=O)c4cccnc4)C3)C2)n1 (stereo unspecified) | -19.1
57 | Cc1ccc(F)c(S(=O)(=O)NCc2[nH]ncc2Br)c1 | 52.9
58 | c1cnc(N2CCC(OCC3CCCCO3)CC2)nc1 (stereo unspecified) | 31.1
59 | CS(=O)(=O)NCC1CCCN(C(=O)COCc2ccccc2)C1 (stereo unspecified) | 32.6
60 | COc1ccc(F)cc1C(=O)N1CCn2c(nnc2C(F)(F)F)C1 | 6.33
61 | CCc1ccc(C(=O)N2CCCN(Cc3nccn3CC)CC2)s1 | 8.47
62 | Oc1nc(C2CCN(Cc3ccccn3)CC2)cc2ccccc12 | -13.2
63 | CCN(CC1CCOC1)C(=O)NCc1nnc2n1CCC2 (stereo unspecified) | 42
64 | Cc1noc2nc(C3CCN(Cc4ccccn4)CC3)cc(C(F)F)c12 | 47.1
65 | Cc1ccc2c(n1)N(C)CCN(Cc1ccco1)C2 | 3.88
66 | CCn1ncc2c1CCCC2NCc1cscn1 (stereo unspecified) | 35.4
67 | CCn1ccnc1CN1CCN(CC(=O)NC(C2CC2)C2CC2)CC1 | 51.85
68 | COCc1nc2cc(NCc3cc[nH]n3)ccc2o1 | 67.1
69 | CCn1c(C2CCNCC2)nn(CCn2cncn2)c1=O | 32
70 | Cc1nc(NCC(O)CN2CCCCCC2)c2c(C)noc2n1 (stereo unspecified) | 15.7
71 | Cc1cnn(C2CCCN(C(=O)CCc3c(C)noc3C)C2)c1 (stereo unspecified) | 16.8
72 | Cc1ncccc1NC(=O)[C@H]1C[C@@H]2CCN(Cc3nccs3)C[C@@H]2O1 | 31.8
73 | COCCOc1cccc(C(=O)N2CCCC(n3ccnc3)C2)c1 (stereo unspecified) | 33.7
74 | CC(C)OCCCNC(=O)CS(=O)(=O)Cc1ccc(C(C)(C)C)cc1 | -27.8
75 | CN(C)c1ccc(CNC2(c3ccc(F)cc3)CCOCC2)cc1F | 55.6
76 | O=S1(=O)c2ccccc2C(O)CN1CCO (stereo unspecified) | -5.77
